Measurements as given in ChEMBL document CHEMBL1857833, “Screening and optimization of specific chemical series against human African Trypanosomiasis (HAT)”.
Values joined by “and” are separate entries in the source; they are usually repeats but may differ in a detail not shown here. Identical values can stand only once. About 390 (8.9%) of roughly 4,400 compounds showed an effect of 50% or more. The sample holds strong results, similar compounds and a random draw of the others, so the mix is not that of the screen.

The compounds below were run on Trypanosoma brucei (assay: DNDI: Inhibition of Human African Trypanosomiasis, SBRI 427, in vitro at 2 ug.mL-1).
Assay type: functional

Row | SMILES | % inhibition
1 | Cc1ccc(/C(=N/O)NCc2ccccc2)c(Oc2ccc(F)c(F)c2)n1 | 23%
2 | Fc1ccc(-c2nc(CNCc3ccncc3)co2)cc1 | -3%
3 | CCCN/C(=N\O)c1ccc(Oc2cc(C)cc(C)c2)nc1 | 20%
4 | Cc1cc(N)nn1Cc1coc(-c2cccc3ccccc23)n1 | 25%
5 | c1ccc2c(-c3nc(CNCCCn4ccnc4)co3)cccc2c1 | 54%
6 | O/N=C(\NCc1cccnc1)c1cccnc1Oc1ccccc1 | 8%
7 | CCOc1ccccc1-c1nc(CN(C)C(C)c2ccccc2)co1 (configuration not stated) | 8% and 1%
8 | COc1ccc(-c2nc(CNCCCn3ccnc3)co2)cc1 | 6%
9 | CCCN(CC1CC1)/C(=N\O)c1ccc(C)nc1Oc1cccc2cnccc12 | 23%
10 | CCc1ccc(Oc2ccc(/C(=N/O)N3CCOCC3)cn2)cc1 | 3%
11 | Cc1ccc(Oc2ccc(/C(=N/O)NC3CCCC3)cn2)c(C)c1 | 91%
12 | O/N=C(\NCc1cccnc1)c1ccnc(Oc2cc(Cl)ccc2Cl)c1 | 17%
13 | CN(C)CCNCc1coc(-c2cccc3ccccc23)n1 | 22%
14 | CC(C)Oc1ccccc1Oc1ncccc1/C(=N/O)NCc1ccncc1 | 7%
15 | C=CCc1ccc(Oc2nc(C)ccc2/C(=N/O)N2CCC(C(=O)OC)CC2)c(OC)c1 | 27%
16 | CCN(Cc1coc(-c2ccc(C(F)(F)F)cc2)n1)c1ccccc1 | 4%
17 | CC1CCC(C)N1/C(=N\O)c1cccnc1Oc1ccc(F)cc1Cl (configuration not stated) | 24%
18 | COc1cccc(Oc2ccc(/C(=N/O)NCC(C)C)cn2)c1 | 19%
19 | O/N=C(\NCc1ccccn1)c1cccnc1Oc1ccc2oc3ccccc3c2c1 | 7%
20 | COC(=O)C1CCN(/C(=N\O)c2ccnc(Oc3ccc(F)c(Cl)c3)c2)CC1 | -5%
21 | Cc1ccc2cccc(Oc3cc(/C(=N/O)NC4CC(C)CC(C)(C)C4)ccn3)c2n1 (configuration not stated) | 10%
22 | CC(NCc1coc(-c2ccccc2Br)n1)c1cccc2ccccc12 (configuration not stated) | 9% and -3%

Row | SMILES | % inhibition
23 | CC(NCc1coc(-c2ccc(O)cc2)n1)C1CCCCC1 (configuration not stated) | 0%
24 | CSc1ccc(Oc2nc(C)ccc2/C(=N/O)NC2CCC2)cc1 | 3%
25 | CCCCN(CCCC)CCCNCc1coc(-c2ccco2)n1 | 20%
26 | Cc1cn(Cc2coc(-c3ccc(Cl)cc3Cl)n2)cn1 | 2%
27 | O/N=C(/c1ccc(Oc2cc(Cl)ccc2Cl)nc1)N1CCSCC1 | -11%
28 | CCC(CC)N/C(=N\O)c1ccc(C)nc1Oc1ccc(F)cc1 | 24%
29 | COc1ccc(Oc2nc(C)ccc2/C(=N/O)N2CCCCC2)cc1 | 28%
30 | Cc1cc(C)cc(CN/C(=N\O)c2cccnc2Oc2cccc(C)c2C)c1 | -13%
31 | COc1ccc(Oc2ncccc2/C(=N/O)N2CCN(C3CCCC3)CC2)cc1 | -12%
32 | Clc1ccccc1-c1nc(CN2CCN(C/C=C/c3ccccc3)CC2)co1 | -22%
33 | CC1(C)[C@H]2CC[C@@H](CNCc3coc(-c4cccc5ccccc45)n3)[C@@H]1C2 | 73%
34 | COCC(C)NCc1coc(-c2ccccc2Cl)n1 (configuration not stated) | -6%
35 | CCOc1ccc(-c2nc(CNCc3ccc(OC)cc3OC)co2)cc1 | -17%
36 | CC1CC(C)CN(Cc2coc(-c3cccc4ccccc34)n2)C1 (configuration not stated) | 28%
37 | COc1cc(C)ccc1Oc1ncccc1/C(=N/O)N(C)C1CCN(C)CC1 | -9%
38 | CC(C)CN/C(=N\O)c1ccc(Oc2ccc3oc4ccccc4c3c2)nc1 | 11%
39 | CC1CC(C)CN(/C(=N\O)c2cccnc2Oc2ccccc2)C1 (configuration not stated) | 10%
40 | CCOc1cccc(-c2nc(CN(CCC#N)C3CCCCC3)co2)c1 | 18%
41 | CC1(C)Cc2cccc(Oc3ccc(/C(=N/O)NC4CCc5ccccc54)cn3)c2O1 (configuration not stated) | 10%
42 | c1ccc(CNCc2coc(-c3cccc4ccccc34)n2)cc1 | 8%
43 | Brc1ccc(-c2nc(CNCc3ccccn3)co2)cc1 | -9%
44 | C=CCN1CCN(/C(=N\O)c2ccc(C)nc2Oc2ccc(C)cc2)CC1 | 30%

Row | SMILES | % inhibition
45 | COc1cc(C)ccc1Oc1nc(C)ccc1/C(=N/O)NCC1CCCCC1 | 0%
46 | Clc1ccccc1-c1nc(CNCc2ccco2)co1 | -7%
47 | c1coc(-c2nc(CN3CCCCCC3)co2)c1 | 16%
48 | Cc1ccc(Oc2nc(C)ccc2/C(=N/O)NCc2cc(F)cc(F)c2)c(C)c1 | 6%
49 | CCCN(CC1CC1)/C(=N\O)c1cccnc1Oc1ccccc1OC | 24%
50 | CCCN/C(=N\O)c1ccc(C)nc1OCc1cccc(F)c1 | 0%
51 | C[C@@H]1C(NCc2coc(-c3ccc(O)cc3)n2)C[C@H]2C[C@@H]1C2(C)C (some centres not stated) | 26%
52 | CCC(NCc1coc(-c2ccc(C)cc2)n1)c1ccccc1 (configuration not stated) | -6% and 4%
53 | O/N=C(\NCc1c(F)cccc1F)c1cccnc1Oc1ccccc1 | 98%
54 | CSc1ccc(Oc2nc(C)ccc2/C(=N/O)n2nc(C)cc2C)cc1C | 16%
55 | Clc1ccc(-c2nc(CNCCCN3CCCC3)co2)c(Cl)c1 | 98%
56 | CCOc1cccc(-c2nc(Cn3cnc(-c4ccccc4)c3)co2)c1 | 11%
57 | CN(C)CC(C)(C)CNCc1coc(-c2ccc(C(C)(C)C)cc2)n1 | 9%
58 | CC(C)c1nccn1Cc1coc(-c2ccc(C(F)(F)F)cc2)n1 | -2%
59 | CC(C)N(C)Cc1coc(-c2ccccc2Cl)n1 | 4%
60 | CCN(Cc1ccccc1)Cc1coc(-c2cccc(F)c2)n1 | 14%
61 | CCOc1ccccc1CN/C(=N\O)c1ccc(C)nc1Oc1ccc(F)cc1 | 20%
62 | Cc1ccccc1CNCc1coc(-c2ccc(O)cc2)n1 | 1%
63 | CCOC(=O)C1CCN(Cc2coc(-c3cccc(OC)c3)n2)CC1 | 37%
64 | CSc1ccc(Oc2cc(/C(=N/O)NCC3CCCO3)ccn2)cc1 (configuration not stated) | 6%
65 | CC(C)COc1ncccc1/C(=N/O)NC1CCCCC1 | 82%
66 | CCc1ccc(Oc2ncccc2/C(=N/O)N2CC(C)CC(C)C2)cc1 (configuration not stated) | 15%

Row | SMILES | % inhibition
67 | O/N=C(\NCC1CCCCC1)c1ccc(Oc2ccc3ccccc3c2)nc1 | 6%
68 | CC1CCc2ccccc2N1/C(=N\O)c1cccnc1OCC(C)(C)C (configuration not stated) | 84%
69 | CC(C)COc1ncccc1/C(=N/O)N1C(C)CCCC1C (configuration not stated) | 6%
70 | CC(C)(C)COc1ncccc1/C(=N/O)n1ccnc1 | 30%
71 | CCC(CC)N/C(=N\O)c1ccc(C)nc1Oc1ccc(SC)c(C)c1 | 6%
72 | c1ccc(-c2cn(Cc3coc(-c4cccc5ccccc45)n3)cn2)cc1 | -1%
73 | Cc1ccc2cccc(Oc3cc(/C(=N/O)NC4CCC(C)CC4)ccn3)c2n1 (configuration not stated) | 94%
74 | COc1ccc(-c2nc(CNC3CCN(Cc4ccccc4)CC3)co2)cc1 | 97%
75 | CCN(CCC#N)Cc1coc(-c2cccc3ccccc23)n1 | 10%
76 | COCC(C)N/C(=N\O)c1ccc(C)nc1Oc1cccc(F)c1 (configuration not stated) | 20%
77 | CCOc1ccccc1-c1nc(CN(C)CC2OCCO2)co1 | -5%
78 | CC(CCc1ccccc1)NCc1coc(-c2ccc(F)cc2)n1 (configuration not stated) | 17%
79 | CCOc1ccccc1-c1nc(CNC(C)c2ccc(C)cc2)co1 (configuration not stated) | 15%
80 | Cc1ccc(CNCc2coc(-c3ccc(C(C)(C)C)cc3)n2)o1 | 0%
81 | COc1cccc(Oc2ccc(/C(=N/O)N3CCN(c4ccccc4)CC3)cn2)c1 | -6%
82 | COCCN(/C(=N\O)c1cccnc1Oc1ccccc1F)C(C)C | 5%
83 | CCCc1nccn1Cc1coc(-c2ccc(Cl)cc2Cl)n1 | 50%
84 | O/N=C(\NCCN1CCOCC1)c1ccc(Oc2cccc3cccnc23)nc1 | 9%
85 | O/N=C(/c1cccnc1Oc1ccc(F)cc1Cl)N1CCCc2ccccc21 | 100%
86 | CC1CCC(N/C(=N\O)c2cccnc2Oc2ccc(-n3cncn3)cc2)CC1 (configuration not stated) | 98%
87 | Brc1ccc(-c2nc(CNCc3cccnc3)co2)cc1 | -36%
88 | COC(=O)C1CCN(/C(=N\O)c2cccnc2OCC(C)C)CC1 | 5%

Row | SMILES | % inhibition
89 | CN1CCCC1CCN/C(=N\O)c1cccnc1Oc1ccc(Cl)cc1 (configuration not stated) | -1%
90 | FC(F)(F)c1ccc(CNCc2coc(-c3cccc4ccccc34)n2)cc1 | 3%
91 | C#CCNCc1coc(-c2cccc(C)c2)n1 | 24%
92 | C=COCCCNCc1coc(-c2ccc(C)cc2)n1 | -5%
93 | CC1CCCCN1Cc1coc(-c2ccco2)n1 (configuration not stated) | 1%
94 | O/N=C(\NCc1c(F)cccc1F)c1ccc(Oc2cccc3c2CCCC3)nc1 | 15%
95 | COc1cc(C)ccc1Oc1nc(C)ccc1/C(=N/O)NCC(C)(C)C | 99%
96 | O/N=C(\NCC1CCCCC1)c1ccc(Oc2cc(Cl)ccc2Cl)nc1 | 76%
97 | O/N=C(\NC1CCC1)c1ccc(Oc2ccc3ccccc3c2)nc1 | 96%
98 | CCOc1ccc(-c2nc(CN3CCc4cc(OC)c(OC)cc4C3C(C)C)co2)cc1 (configuration not stated) | 15%
99 | Cc1ccc(Oc2nc(C)ccc2/C(=N/O)NC2CCCCC2)c(C)c1 | 100%
100 | CC1CCCN1/C(=N\O)c1ccnc(Oc2ccc(Cl)cc2)c1 (configuration not stated) | -11%
101 | O/N=C(\Nc1ccccc1)c1cccnc1OCc1ccccc1 | 77%
102 | Fc1cccc(-c2nc(CNCc3cccnc3)co2)c1 | 17%
103 | Fc1ccc(-c2nc(CNCc3ccccc3C(F)(F)F)co2)cc1 | 18%
104 | Cc1ccc(-c2nc(CN(C)C(C)(C)C)co2)cc1 | 22%
105 | c1ccc(-c2nccn2Cc2coc(-c3cccc4ccccc34)n2)cc1 | -1%
106 | CCC(CC)N/C(=N\O)c1ccc(Oc2cccc3c2CCCC3)nc1 | 76%
107 | CC1CCC(N/C(=N\O)c2cccnc2Oc2ccccc2OC(C)C)CC1 (configuration not stated) | 98%
